# Results taken from PubChem BioAssay (NCATS).
# Where “and” joins values, the source holds several entries; their conditions need not be identical. Equal values may be shown once. A number with no mark means an inactive call. Inconclusive results are not listed. Entries that show only a call come without a potency. Calls of active or inactive are those of the source. Calls come from the whole dose curve; as a rule, active = well fitted curve in the direction sought with a large enough effect; inconclusive = small, poorly fitted or top-dose-only effect, or another doubt; inactive = no such curve, though single readings can be large; an effect the other way counts as inactive or inconclusive.
# How the values were obtained:
# [1] = molecular target: Calcium and integrin-binding protein 1 (Homo sapiens) (UniProt Q99828); test: Primary qHTS for Identification of Calcium Integrin Binding Protein 1 (CIB1) Competitor (AID 1508620);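 note: GST tagged CIB1 binding a fluorescein labelled alphaIIb integrin peptide tracer; top concentration of the series differs between compounds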
# Procedure, shortened: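 Fluorescence polarization competition: CIB1-GST (1 uM final) preincubated with compound 15 min at room temperature, then FITC-labeled alphaIIb peptide (100 nM final) added for another 15 min. Polarization read at Ex 480/Em 540.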
# [2] = Primary qHTS for inhibitors of nuclear receptor binding SET domain protein 2 (NSD2) in an isogenic RCH-ACV NSD2 p.E1099K mutant (9B) (AID 1645876); note: nearly all actives have a fitted effect of over 70% in size; note: potency is the fitted concentration of half-maximal effect
# [3] = Primary qHTS for inhibitors of nuclear receptor binding SET domain protein 2 (NSD2) in an RCH-ACV wild type WT cells (2C) (AID 1645877); note: nearly all actives have a fitted effect of over 70% in size; note: potency is the fitted concentration of half-maximal effect
# [4] = molecular target: Glutathione peroxidase 1 (Homo sapiens) (UniProt P07203); test: Primary qHTS Assay for Inhibitors of Recombinant Selenoprotein Glutathione Peroxidase 1 (GPX1) (AID 1845191); note: nearly all actives have a fitted effect of over 65% in size
# Procedure, shortened: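 GPX1 10 nM, GR 100 nM, GSH 1 mM, NADPH 0.5 mM, CHP 0.5 mM (final). 30-min cpd preincubation, RT. Ex340/Em450 read t=0, t=15 min.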
# [5] = molecular target: Phospholipid hydroperoxide glutathione peroxidase GPX4 (Homo sapiens) (UniProt P36969); test: Primary qHTS Assay for Inhibitors of Recombinant Selenoprotein Glutathione Peroxidase 4 (GPX4) (AID 1845192); settings: outcome: dose series up to 50 µM unless noted; note: nearly all actives have a fitted effect of over 65% in size; note: potency is the fitted concentration of half-maximal effect
# Procedure, shortened: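 qHTS, GR-coupled: GPX4 200 nM + cpd 30 min RT → GSH 1 mM, NADPH 0.5 mM, GR 100 nM → CHP 0.5 mM start; fluor 340/450 at t0 and t15 min; no-enzyme wells as control.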
# [6] = molecular target: Luciferin 4-monooxygenase (Photinus pyralis) (UniProt P08659); test: Primary firefly luciferase (FLuc) qHTS assay for identification of artifact compounds. (AID 1845220); note: nearly all actives have a fitted effect of over 60% in size
# Procedure, shortened: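 qHTS, 15 min compound preincubation with substrate (10 uM luciferin, 10 uM ATP) at RT, then 10 nM FLuc; 5 min; luminescence; % inhibition vs no-enzyme/DMSO controls, 4-parameter Hill fit.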
# [7] = Primary fluorescence-based thiol-reactive (MSTI) qHTS assay for identification of artifact compounds. (AID 1845221); note: nearly all actives have a fitted effect of over 65% in size; note: potency is the fitted concentration of half-maximal effect
# Procedure, shortened: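 First, 4 uM MSTI in 2% DMSO/PBS pH 7.4 was dispensed; next, compounds were added; then plates sat 1 h at room temperature without light. Finally, emission at 598 nm was recorded.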
# [8] = Primary redox qHTS assay for identification of artifact compounds. (AID 1845223)
# Procedure, shortened: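 Redox-cycling detection via DTT (250 uM final) oxidation coupled to Amplex Red (25 uM)/HRP (250 mU/mL) in HBSS. 15 min preincubation plus 30 min after DTT, room temperature. Ex/Em 525/598 nm; 4-parameter Hill fit against DMSO and 10 uM DA3003.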
# [9] = tested on: C33A; test: Primary qHTS to identify gynecologic anti-cancer compounds using libraries of approved drugs and bioactive compounds (AID 1345084); settings: Gynecologic cancer cell panel viability, ATPlite luminescence, 48 h; series mostly up to 57.5 µM; note: nearly all actives have a fitted effect of over 55% in size; note: potency is the fitted concentration of half-maximal effect
# Procedure, shortened: (§1)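 48 h compound exposure at 37 C, 5% CO2; five-point qHTS. ATPlite luminescence readout of cell ATP.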
# [10] = tested on: CASKI; test: as above; settings: Gynecologic cancer cell panel viability, ATPlite luminescence, 48 h; series mostly up to 57.5 µM
# Procedure, shortened: as §1
# [11] = tested on: Es-2; test: as above; settings: Gynecologic cancer cell panel viability, ATPlite luminescence, 48 h; series mostly up to 57.5 µM
# Procedure, shortened: as §1
# [12] = tested on: HeLa; test: as above; settings: Gynecologic cancer cell panel viability, ATPlite luminescence, 48 h; series mostly up to 57.5 µM
# Procedure, shortened: as §1
# [13] = tested on: Hek293T; test: as above; settings: Gynecologic cancer cell panel viability, ATPlite luminescence, 48 h, control line for the selectivity index; series mostly up to 57.5 µM
# Procedure, shortened: as §1
# [14] = tested on: JEG-3; test: as above; settings: Gynecologic cancer cell panel viability, ATPlite luminescence, 48 h; series mostly up to 57.5 µM
# Procedure, shortened: as §1
# [15] = tested on: PA-1; test: as above; settings: Gynecologic cancer cell panel viability, ATPlite luminescence, 48 h; series mostly up to 57.5 µM
# Procedure, shortened: as §1
# [16] = tested on: Tov112D; test: as above; settings: Gynecologic cancer cell panel viability, ATPlite luminescence, 48 h; series mostly up to 57.5 µM
# Procedure, shortened: as §1
# [17] = tested on: Zika virus NS2B-NS3 protease (linked construct); test: Primary screen NINDS Rhodamine qHTS for Zika virus inhibitors (AID 1347160); note: nearly all actives have a fitted effect of over 55% in size
# Procedure, shortened: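 Each compound, titrated, sat 15 min with 25 nM linked protease before 1.5 microM Rhodamine110 substrate went in. Fluorescence gain over the next 15 min, in pH 8.0 Tris with Tween 20, gave Hill-fitted curves.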
# [18] = tested on: OV90; test: Primary qHTS to identify gynecologic anti-cancer compounds using libraries of approved drugs and bioactive compounds (AID 1345084); settings: Gynecologic cancer cell panel viability, ATPlite luminescence, 48 h; series mostly up to 57.5 µM; note: nearly all actives have a fitted effect of over 55% in size; note: potency is the fitted concentration of half-maximal effect
# Procedure, shortened: as §1
# [19] = tested on: Tov-21-G; test: as above; settings: Gynecologic cancer cell panel viability, ATPlite luminescence, 48 h; series mostly up to 57.5 µM
# Procedure, shortened: as §1
# [20] = tested on: Nanoluciferase (engineered Oplophorus gracilirostris luciferase); test: Primary Nanoluciferase (NLuc) qHTS assay for identification of artifact compounds. (AID 1845222)
# Procedure, shortened: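 Luminescence read-out of secreted NLuc in S16 cell conditioned medium (1:55); compounds tested with 15 min RT preincubation, then Nano-Glo substrate 1:100, 5 min. % inhibition vs no-enzyme and DMSO controls, 4-parameter Hill fit.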
# Chain of Phospholipid hydroperoxide glutathione peroxidase GPX4 (Homo sapiens) (P36969 whole entry, looked up): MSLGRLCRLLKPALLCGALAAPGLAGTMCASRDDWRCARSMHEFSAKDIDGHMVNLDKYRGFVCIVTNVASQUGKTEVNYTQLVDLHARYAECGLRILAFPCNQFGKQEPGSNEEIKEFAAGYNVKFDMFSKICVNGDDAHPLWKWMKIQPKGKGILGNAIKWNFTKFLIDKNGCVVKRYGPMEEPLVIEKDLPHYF
# Chain of Calcium and integrin-binding protein 1 (Homo sapiens) (Q99828 whole entry, looked up): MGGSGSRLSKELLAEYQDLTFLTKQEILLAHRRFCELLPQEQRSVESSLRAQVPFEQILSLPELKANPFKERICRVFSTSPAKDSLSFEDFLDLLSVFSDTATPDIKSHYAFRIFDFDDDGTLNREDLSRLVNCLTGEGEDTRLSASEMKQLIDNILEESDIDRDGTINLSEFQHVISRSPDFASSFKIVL
# Chain of Glutathione peroxidase 1 (Homo sapiens) (P07203 whole entry, looked up): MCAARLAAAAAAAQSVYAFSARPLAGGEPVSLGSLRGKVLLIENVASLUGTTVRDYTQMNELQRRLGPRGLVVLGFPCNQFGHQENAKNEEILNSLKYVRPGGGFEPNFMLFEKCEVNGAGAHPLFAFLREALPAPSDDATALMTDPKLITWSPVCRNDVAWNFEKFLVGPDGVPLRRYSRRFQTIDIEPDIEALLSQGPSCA
Compound,outcome [1],Potency [2],Potency [3],Potency [4],Potency [5],Potency [6],Potency [7],Potency [8],Potency [9],Potency [10],Potency [11],Potency [12],Potency [13],Potency [14],Potency [15],Potency [16],Potency [17],Potency [18],Potency [19],Potency [20]
O=[N+]([O-])c1ccc(-[n+]2nc(-c3ccccc3)nn2-c2ccc(I)cc2)cc1,inactive,inactive,inactive,inactive,inactive,inactive,10.6 µM (active),inactive,inactive,inactive,inactive,inactive,inactive,inactive,inactive,inactive,–,–,–,–
Cc1ccc(C2(COC(=O)C(C)C)CO2)c(OC(=O)C(C)C)c1 (configuration not stated),inactive,–,–,inactive,inactive,inactive,inactive,inactive,inactive,inactive,inactive,inactive,inactive,inactive,inactive,inactive,inactive,inactive,inactive,–
CCN1CCN(Cc2ccc(-c3cc4c(NC(C)c5ccccc5)ncnc4[nH]3)cc2)CC1 (configuration not stated),inactive,4.59 µM (active),5.78 µM (active),–,14.3 µM (active),–,inactive,inactive,inactive,–,inactive,inactive,inactive,inactive,–,–,inactive,–,4.47 µM (active),inactive
COc1ccc(Cl)cc1[C@@]1(F)C(=O)Nc2cc(C(F)(F)F)ccc21,inactive,7.28 µM (active),5.78 µM (active),–,inactive,inactive,inactive,inactive,inactive,inactive,inactive,–,–,inactive,–,–,inactive,inactive,inactive,inactive
C=C1/C(=C/C=C2\CCC[C@]3(C)[C@@H]([C@H](C)/C=C/C(=O)C4CC4)CC[C@@H]23)C[C@@H](O)C[C@@H]1O,inactive,16.3 µM (active),23 µM (active),inactive,inactive,–,inactive,–,inactive,inactive,inactive,inactive,inactive,inactive,inactive,inactive,–,inactive,inactive,inactive
O=C(Nc1ccc(F)cc1)N1CCc2ccccc2C1c1ccc(C(F)(F)F)cc1 (configuration not stated),inactive,18.3 µM (active),18.3 µM (active),inactive,inactive,inactive,0.0474 µM (active),inactive,inactive,inactive,inactive,inactive,inactive,inactive,inactive,inactive,inactive,inactive,inactive,inactive
CC(C)N(CCCNC(=O)Nc1ccc(C(C)(C)C)cc1)C[C@H]1O[C@@H](n2cc(Br)c3c(N)ncnc32)[C@H](O)[C@@H]1O,inactive,12.9 µM (active) and 16.6 µM (active),12.9 µM (active) and 14.8 µM (active),inactive,inactive,inactive,inactive,–,inactive,inactive,inactive,inactive,inactive,inactive,–,inactive,inactive,inactive,inactive,inactive
C/C=C(/COC(=O)/C(C)=C/C)C(=O)OC/C=C/c1ccc(OC)cc1,inactive,–,–,inactive,inactive,inactive,inactive,–,inactive,inactive,inactive,inactive,inactive,inactive,–,–,inactive,inactive,inactive,inactive
CC1CCC2C(=CCC(O)C2(C)C)C1(C)Cc1c(O)cc(CO)c(C=O)c1O (configuration not stated),inactive,–,–,–,inactive,inactive,inactive,–,inactive,inactive,inactive,inactive,inactive,inactive,inactive,inactive,inactive,inactive,inactive,inactive
C=C(C)[C@@H]1CC[C@]2(C(=O)O)CC[C@]3(C)C(CCC4[C@@]5(C)C[C@@H](O)[C@H](O)C(C)(C)C5CC[C@]43C)C12 (some centres not stated),inactive,–,–,inactive,–,inactive,inactive,inactive,inactive,inactive,inactive,inactive,inactive,inactive,inactive,inactive,inactive,inactive,inactive,–
CC/C(=C(\c1ccc(O)cc1)c1ccc(OCCNC)cc1)c1ccccc1,–,–,–,inactive,inactive,–,inactive,inactive,inactive,inactive,inactive,inactive,inactive,inactive,inactive,inactive,inactive,inactive,inactive,inactive
Cc1ccccc1C(=O)Nc1ccc(C(=O)N2CCC[C@@H](O)c3cc(Cl)ccc32)c(C)c1,inactive,–,–,inactive,inactive,inactive,inactive,inactive,inactive,inactive,inactive,inactive,inactive,inactive,inactive,inactive,inactive,inactive,inactive,inactive
O=C(c1ccc(F)c(F)c1Nc1ccc(I)cc1F)N1CC(O)(C2CCCCN2)C1 (configuration not stated),inactive,20.5 µM (active),18.3 µM (active),inactive,inactive,inactive,inactive,inactive,35.5 µM (active),28.2 µM (active),–,–,inactive,inactive,–,–,inactive,–,–,inactive
